Measured values as given in ChEMBL document CHEMBL3988442, “University of Dundee, Small-Polar-MMV Screening Library” (2021).

What follows are compounds tested against T1, Aspartate--tRNA(Asp/Asn) ligase (Mycobacterium tuberculosis (strain ATCC 25618 / H37Rv)) (UniProt P9WFW3) (assay: Assay for Asp RNA synthetase-1 from Mycobacterium tuberculosis). Details: 30 µM.
T1 sequence (whole entry): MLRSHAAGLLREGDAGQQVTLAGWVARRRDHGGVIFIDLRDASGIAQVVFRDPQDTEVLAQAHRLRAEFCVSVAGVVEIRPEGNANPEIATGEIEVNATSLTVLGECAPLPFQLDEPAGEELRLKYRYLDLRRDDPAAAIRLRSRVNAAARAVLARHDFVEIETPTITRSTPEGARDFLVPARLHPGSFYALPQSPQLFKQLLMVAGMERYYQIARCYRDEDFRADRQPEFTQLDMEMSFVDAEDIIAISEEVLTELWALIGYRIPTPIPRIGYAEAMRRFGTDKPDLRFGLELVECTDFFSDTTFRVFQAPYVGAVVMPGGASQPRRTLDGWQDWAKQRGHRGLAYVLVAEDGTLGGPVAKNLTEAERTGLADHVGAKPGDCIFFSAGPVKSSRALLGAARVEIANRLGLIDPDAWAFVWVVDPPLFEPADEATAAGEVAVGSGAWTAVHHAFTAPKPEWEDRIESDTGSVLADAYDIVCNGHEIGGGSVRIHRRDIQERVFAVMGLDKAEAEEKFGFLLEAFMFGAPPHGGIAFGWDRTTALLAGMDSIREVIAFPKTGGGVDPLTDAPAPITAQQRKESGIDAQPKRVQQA
Format: functional
Design: scale not given: in the data most compounds retested in dose-response had high values
Work on Cn1cc(C[C@H]2[C@H](O)CCN2CC2CC2)cn1 yielded a Percent Effect of -0.168%. In the case of CNc1cncc(C2CCCN2Cc2c[nH]cn2)n1 (stereo not given), the Percent Effect is reported as 7.49%. In the case of CC(C)c1nc(C2CCCN2Cc2ccn(C)c(=O)c2)no1 (stereo not given), the Percent Effect is reported as 3.39%. Compound C=C1c2ccccc2C(=O)N1CCC(=O)N1CCNC(=O)C1 has a Percent Effect of -2.35%. For COCCCNc1nccc(-c2c[nH][nH]c2=O)n1, the Percent Effect was 6.51%. Compound CC(C)(C)c1nc(CN2CCCC(Cn3cncn3)C2)cs1 (stereo not given) has a Percent Effect of 4.23%. CC1CCN(S(=O)(=O)NCC2CCOc3ccccc3C2)CC1 (stereo not given) showed a Percent Effect of 0.0297%. Compound CC(C)c1nc(CN(C)C2CCN(CCNS(C)(=O)=O)C2)no1 (stereo not given) has a Percent Effect of 0.0463%. With Cc1nc(CO[C@@H]2CN(Cc3cnn(C)c3)[C@@H]3COC[C@@H]32)cs1 the Percent Effect was -6.31%. In the case of O=C(NC[C@]1(O)CN(Cc2ccccc2F)C[C@H]1O)c1ccccn1, the Percent Effect is reported as 7.9%. COCc1ccccc1CNCc1c(C)nn(C)c1N(C)C was tested, and the Percent Effect was 0.533%. For Cn1c(C(F)(F)F)nn(CCNC(=O)NCc2ccccc2)c1=O, the Percent Effect was -5.98%. Cn1cc(CN2CCCC23CCN(C(=O)c2cccn2C)CC3)cn1 was tested, and the Percent Effect was -4.47%. Compound CNC(=O)CSc1cnn(CC(=O)Nc2cccc(Cl)c2C)c(=O)c1Cl has a Percent Effect of -5.35%. Work on CCC(=O)Nc1nnc(CCOc2cccc(OC)c2)s1 yielded a Percent Effect of -4.27%. Fc1ccc(CN2CCC(c3nccnc3-n3ccnc3)CC2)cc1 was tested, and the Percent Effect was -5.52%. With CCN(CC)C(=O)c1ccc(-c2ccsc2)nc1C the Percent Effect was -1.17%. With Cc1ccc(OCC(O)CN2CCC(Cn3cccn3)CC2)cc1 (stereo not given) the Percent Effect was -1.46%. Work on COc1ccc(-n2nnc(C(=O)NC(C)C)c2C2CC2)cc1 yielded a Percent Effect of -4.62%. For CC(C)n1ccnc1C1CCN(Cc2ccc(Cl)s2)CC1, the Percent Effect was 4.1%. In the case of CN(C(=O)Cn1nc(-c2cccs2)ccc1=O)C1CCS(=O)(=O)C1 (stereo not given), the Percent Effect is reported as 1.02%. Cc1nc2ccccc2nc1CN1CCCC1c1c(C)nn(C)c1C (stereo not given) gave a Percent Effect of -5.6%. Work on CNC(=O)N1CC[C@@H]2CN(Cc3cccnc3)S(=O)(=O)[C@@H]2CC1 yielded a Percent Effect of 1.91%. Compound c1ccc(OCc2ccncc2)c(CNC2CCc3ncnn3C2)c1 (stereo not given) has a Percent Effect of -3.54%. COCc1ncn2c1CN(C(=O)C1CC=CC1)CC2 was tested, and the Percent Effect was 1.48%. With O=C(c1cscn1)N1CCC2(CCN(Cc3nccs3)C2)CC1 the Percent Effect was 1.85%. In the case of Cc1nn2c(N3CCC(O)CC3)cc(-c3ccccc3)nc2c1C, the Percent Effect is reported as 1.19%. Compound COc1ccc(Cl)cc1NCC(=O)NCCc1ccccn1 has a Percent Effect of -0.954%. For CSCCCN1CC[C@@H](NC(=O)c2cnccn2)[C@H](O)C1, the Percent Effect was -0.39%. In the case of Cc1ccc(N2CC[C@H]3OCC[C@@]3(C(=O)NC(C)C)C2)nn1, the Percent Effect is reported as -2.66%. In the case of CN(Cc1nc(N)c2ccccc2n1)CC1CCCN1c1cccnn1 (stereo not given), the Percent Effect is reported as 4.61%. Compound Cc1cn(-c2ccccc2)nc1NS(=O)(=O)c1cc(C(=O)O)cs1 has a Percent Effect of 5.52%. NCCn1nc(C2CCN(C(=O)CC3CCCCC3)C2)c2nccnc21 (stereo not given) was tested, and the Percent Effect was 1.37%. O=C(c1cccnc1N1CCOCC1)N1CCCC(n2ccnc2)C1 (stereo not given) showed a Percent Effect of -4.5%. Cc1cc(CN(C)C(=O)c2cccc(N3CCCC3=O)c2)no1 was tested, and the Percent Effect was 4.48%. For COc1cc2cc(C(=O)N[C@@H](C)C(=O)O)n(C)c2c(OC)c1OC, the Percent Effect was -3.11%. Work on CC(C)Cc1noc(CN2CCN(c3nccs3)CC2)n1 yielded a Percent Effect of -4.73%. CCn1cnnc1C1CCN(C(=O)c2ccc(C(=O)OC)s2)CC1 was tested, and the Percent Effect was -7.04%. Cc1cc(C2CCCN(CCCS(=O)(=O)c3ccccc3)C2)n[nH]1 (stereo not given) showed a Percent Effect of 3.14%. Work on COc1ccc(CN(Cc2cccnc2)CC2CCCO2)c(OC)c1 (stereo not given) yielded a Percent Effect of -3.99%.
